This is an account of results in PubChem BioAssay.

The source made the active and inactive calls.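 How the source made its calls, unless noted: active means inhibition at or above 50% at 10 µM; inactive means inhibition below 50%.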

Assay [1] can be described thus: inhibitors of TNFa-induced NFkB p65 translocation, primary screen, imaging, HUVEC, MLSMR starter and 10KST1 sets (AID 438;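 active means inhibition above 20% together with a positive visual image hit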;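 further: compound added about 3h40 before a 20 min TNFalpha stimulation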;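 on inhibition: signal is the nuclear over cytoplasmic p65 intensity ratio per well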). The note with it: HUVEC TNFa-induced p65 nuclear translocation; cell count: measured here: nuclei count (cytotoxicity indicator), at 2.08 µM; inhibition: at 2 µM, stronger effect = higher value, 0% TNFa-plus-vehicle, 100% no-TNFa wells.
Assay [2] can be described thus: inhibitors of mutant huntingtin aggregation, primary screen, imaging, exon1htt(103Q)mCFP cells, high-content imaging (AID 483;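 active means visual image review flags a hit and inhibition of aggregation exceeds 20%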;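 further: compound exposure lasted 3 days before fixation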;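 on nuclei count: percent of the per-plate median nuclei count of sample wells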). The note with it: exon1htt(103Q)mCFP cell line, aggregate imaging, at 2 µM; inhibition of aggregation: stronger effect = higher value; nuclei count: measured here: cell count, toxicity.
A short description of assay [3]: inhibitors of E-selectin induction by TNFa, primary screen, imaging, HUVEC, immunofluorescence, MLSMR starter and 10KST1 sets (AID 487;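 active means visually confirmed hit in the image check and inhibition above 20%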;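 on inhibition: signal is fraction of cell area covered by stained E-selectin grains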;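 on nuclei count: 100% = median nuclei count of all wells on the same plate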). Particulars: HUVEC TNFalpha-induced E-selectin immunofluorescence imaging, at 2 µM; inhibition: stronger effect = higher value; nuclei count: measured here: cell number, toxicity.
Assay [4] deals with Voltage-gated potassium channel subunit beta-2 (Rattus norvegicus) (UniProt P62483). Description: KvBeta enzyme negative modulators, primary screen, biochemical, NADPH fluorescence (AID 622;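 active means fluorescence slope higher than the sample average by over 3 SD, cut at about -0.22 in these data, passing the limit was not always enough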;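 further: slope of raw intensity against log time taken from 70 to 1610 s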). The note with it: recombinant KvBeta, 4-cyanobenzaldehyde reduction, at 10 µM, stronger effect = higher value.
Sequence of Voltage-gated potassium channel subunit beta-2 (Rattus norvegicus) (P62483 whole entry, looked up): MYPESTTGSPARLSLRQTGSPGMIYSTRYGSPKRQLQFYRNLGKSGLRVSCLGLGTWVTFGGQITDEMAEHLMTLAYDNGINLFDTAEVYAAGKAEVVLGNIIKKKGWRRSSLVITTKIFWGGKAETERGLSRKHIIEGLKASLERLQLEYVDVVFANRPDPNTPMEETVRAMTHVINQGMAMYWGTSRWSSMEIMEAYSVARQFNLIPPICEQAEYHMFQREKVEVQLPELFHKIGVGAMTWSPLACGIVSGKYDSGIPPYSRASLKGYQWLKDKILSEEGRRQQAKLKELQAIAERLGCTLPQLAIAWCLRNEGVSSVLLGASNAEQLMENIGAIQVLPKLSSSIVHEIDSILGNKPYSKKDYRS
The target is the same in assay [5]. Description: KvBeta positive modulators, primary screen, biochemical, NADPH fluorescence (AID 623;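 active means NADPH fluorescence slope more negative than the mean of all samples by about 3 SD, 99.7% confidence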;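 further: fluorescence intensity change per second fitted from 20 to 320 s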). Particulars: Recombinant KvBeta, NADPH fluorescence decrease slope, 10 min; at 10 µM; stronger effect = lower value.
The target of assay [6] is Alpha-2C adrenergic receptor (Homo sapiens) (UniProt P18825). Description: modulators of alpha2C/GIRK thallium flux, primary screen, cell-based, HEK293 alpha2C/GIRK1/2 (AID 624;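 active means fluorescence slope after compound addition differing from the mean of all screened samples at 99.7% confidence, in either direction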;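 further: slope of fluorescence ratio to pre-addition baseline per second over 15 to 24 s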). Particulars: thallium flux BTC fluorescence, at 10 µM, actives lie on both sides.
Sequence of Alpha-2C adrenergic receptor (Homo sapiens) (P18825 whole entry, looked up): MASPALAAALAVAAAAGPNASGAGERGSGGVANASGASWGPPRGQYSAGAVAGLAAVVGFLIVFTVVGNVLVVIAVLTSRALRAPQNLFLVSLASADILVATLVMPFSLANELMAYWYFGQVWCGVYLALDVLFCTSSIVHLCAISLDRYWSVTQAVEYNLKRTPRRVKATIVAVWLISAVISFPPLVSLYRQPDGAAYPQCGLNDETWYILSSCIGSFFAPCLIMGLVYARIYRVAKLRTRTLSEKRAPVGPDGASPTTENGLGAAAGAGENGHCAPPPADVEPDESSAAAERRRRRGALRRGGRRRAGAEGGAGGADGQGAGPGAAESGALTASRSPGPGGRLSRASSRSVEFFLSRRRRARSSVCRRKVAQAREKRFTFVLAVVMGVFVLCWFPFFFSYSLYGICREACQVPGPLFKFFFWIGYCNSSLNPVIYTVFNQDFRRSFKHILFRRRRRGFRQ
Assay [7] in a line: inhibitors of Sendai virus-induced IRF3 signaling, primary screen, TLR/RLR signaling modifier project, cell-based, Sendai virus stimulus, luciferase, 10K MLSCN set (AID 602276).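 Further: firefly luciferase from ISG56 promoter only with Renilla not read in this screen; 0% = Sendai virus plus DMSO and 100% = medium plus DMSO without virus.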 The note with it: HEK293 RL24 IRF3 luciferase reporter, at 10 µM, stronger effect = higher value.
A short description of assay [8]: inhibitors of poly I:C-induced TLR3 signaling, primary screen, cell-based, poly I:C stimulus, luciferase, 10K MLSCN set (AID 602277;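 active means inhibition of the reporter signal at or above 50%; inactive means inhibition below 50%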). The note with it: HEK293-TLR3 RL24 IRF3 luciferase reporter, at 10 µM, stronger effect = higher value.

Turning to `O=C(Nc1nc2c(s1)CCCC2)C1COc2ccccc2O1` (centres undefined), the cell count in assay [1] worked out at 695. Also, the inhibition is -13.1% (inactive) in assay [1], -26.2% (inactive) in assay [3], 31% (inactive) in assay [7] and -19.8% (inactive) in assay [8]. For the same molecule, the inhibition of aggregation in assay [2] is 30.9% (inactive). In addition, the nuclei count is 110% in assay [2] and 114% in assay [3]. The fluorescence slope in assay [4] was -0.517 (inactive). The NADPH fluorescence slope in assay [5] was -1.6e-05 (inactive). For the same molecule, in assay [6], the slope was 0.00646 (inactive).
As for `CCCNC(=O)NC1C(NC(=O)NCCC)N(C)C(=O)N1C` (centres undefined), the cell count in assay [1] was 551. Further, the inhibition in assay [1] is -0.3% (inactive); in assay [3] it was -60.1% (inactive); in assay [7], -0.304% (inactive); in assay [8] it was 16.2% (inactive). In addition, the inhibition of aggregation in assay [2] is -4.3% (inactive). Further, the nuclei count came out at 98.1% in assay [2] and 116% in assay [3]. The fluorescence slope in assay [4] is -0.461 (inactive). In addition, the NADPH fluorescence slope in assay [5] was 2.5e-05 (inactive). For the same molecule, in assay [6], the slope was 0.00546 (inactive).
On to `c1ccc(CN2CCN(CCCNc3ccc4nnc(-c5ccccc5)n4n3)CC2)cc1`, for which, in assay [1], the cell count worked out at 485. Moreover, the inhibition in assay [1] was -5.5% (inactive); in assay [3], -67.5% (inactive); in assay [7], -3.46% (inactive); in assay [8], -17.8% (inactive). The inhibition of aggregation in assay [2] was 13.8% (inactive). Further, the nuclei count in assay [2] stood at 10.8%; in assay [3], 102%. Also, the fluorescence slope in assay [4] was -0.63 (inactive). In addition, in assay [5], the NADPH fluorescence slope was -1.7e-05 (inactive). Besides, the slope in assay [6] was 0.00645 (inactive).
With `CC(=O)c1cccc(S(=O)(=O)NCC(c2ccco2)N2CCCCC2)c1` (centres undefined), in assay [1], the cell count turned out to be 707. In addition, the inhibition in assay [1] is -2% (inactive); in assay [3], -140% (inactive); in assay [7], 5.82% (inactive); in assay [8] it was 6.55% (inactive). Also, the inhibition of aggregation in assay [2] is -10% (inactive). Moreover, the nuclei count in assay [2] came to 107%; in assay [3], 145%. Besides, in assay [4], the fluorescence slope is -0.62 (inactive). For the same molecule, in assay [5], the NADPH fluorescence slope was -1.6e-05 (inactive). In addition, in assay [6], the slope was 0.0049 (inactive).
With `CCCc1nc(NCc2ccncc2)c2nnn(Cc3ccccc3F)c2n1`, the cell count in assay [1] amounted to 711. Also, the inhibition was -6.1% (inactive) in assay [1], -57% (inactive) in assay [3], 9.12% (inactive) in assay [7] and 19.1% (inactive) in assay [8]. Also, the inhibition of aggregation in assay [2] is -40.7% (inactive). The results for the nuclei count in assay [2] and in assay [3] were 116% and 120%, respectively. The fluorescence slope in assay [4] is -0.507 (inactive). Further, the NADPH fluorescence slope in assay [5] was -0.000136 (inactive). In assay [6], the slope is 0.00544 (inactive).
Take `Cc1c(C(=O)N2CCCC2)sc(NC(=O)c2cccs2)c1C#N`: the cell count in assay [1] came to 706. In addition, the inhibition in assay [1] is 17.1% (inactive); in assay [3], -67.6% (inactive); in assay [7] it was 14.8% (inactive); in assay [8] it was 12.4% (inactive). In addition, in assay [2], the inhibition of aggregation was 10.4% (inactive). For the same molecule, the nuclei count in assay [2] came out at 86.7%; in assay [3], 130%. In addition, the fluorescence slope in assay [4] was -0.504 (inactive). Also, the NADPH fluorescence slope in assay [5] is -8.5e-06 (inactive). Moreover, in assay [6], the slope was 0.00564 (inactive).
With `COc1cccc(OC)c1OCCCSc1nc(C)cc(=O)[nH]1`, the cell count in assay [1] worked out at 402. The inhibition was -1.6% (inactive) in assay [1], 24.3% (inactive) in assay [3], -9.76% (inactive) in assay [7] and -3.85% (inactive) in assay [8]. In addition, the inhibition of aggregation in assay [2] was 1.1% (inactive). For the same molecule, the values for the nuclei count in assay [2] and in assay [3] were 108% and 97.1%, respectively. Further, the fluorescence slope in assay [4] is -0.422 (inactive). In addition, the NADPH fluorescence slope in assay [5] is -2.1e-05 (inactive). Further, in assay [6], the slope was 0.00519 (inactive).
Turning to `CCOC(=O)N1CCN(C(=O)COc2ccc(Br)cc2Cl)CC1`, the cell count in assay [1] worked out at 317. Also, the inhibition in assay [1] was 2% (inactive); in assay [3], -27.2% (inactive); in assay [7], 6.45% (inactive); in assay [8], 30.7% (inactive). In addition, the inhibition of aggregation in assay [2] was -6.6% (inactive). The nuclei count worked out at 98.4% in assay [2] and 118% in assay [3]. Also, the fluorescence slope in assay [4] was -0.445 (inactive). Further, the NADPH fluorescence slope in assay [5] was -5.1e-05 (inactive). In addition, the slope in assay [6] is 0.00378 (inactive).
Take `COc1ccc(CCn2c(NCCCN3CCOCC3)nc3c2c(=O)[nH]c(=O)n3C)cc1`: the cell count in assay [1] worked out at 395. Moreover, the inhibition is 2.1% (inactive) in assay [1], -6.4% (inactive) in assay [3], -6.62% (inactive) in assay [7] and -4.13% (inactive) in assay [8]. The inhibition of aggregation in assay [2] is -5.3% (inactive). The nuclei count in assay [2] amounted to 110%; in assay [3], 99.3%. The fluorescence slope in assay [4] was -0.539 (inactive). Besides, the NADPH fluorescence slope in assay [5] was 2.7e-05 (inactive). For the same molecule, the slope in assay [6] is 0.00501 (inactive).
With `COc1ccccc1NC1=NC(c2ccc(Cl)cc2)N=C(N)N1` (centres undefined), the cell count in assay [1] amounted to 395. In addition, the inhibition is 5.2% (inactive) in assay [1], -308% (inactive) in assay [3], 29.3% (inactive) in assay [7] and 49.9% (inactive) in assay [8]. In assay [2], the inhibition of aggregation is -17.1% (inactive). Besides, the nuclei count in assay [2] was found to be 35.1%; in assay [3], 124%. Besides, the fluorescence slope in assay [4] was -0.299 (inactive). In addition, the NADPH fluorescence slope in assay [5] was -4.5e-05 (inactive). The slope in assay [6] is 0.0046 (inactive).
Regarding `COc1ccc(OC)c(NC(=O)CSc2nnc(Cc3cccn3C)n2-c2ccc(F)cc2)c1`, the cell count in assay [1] is 671. Further, the inhibition in assay [1] is -3.4% (inactive); in assay [3], -40.2% (inactive); in assay [7] it was 19.4% (inactive); in assay [8] it was 30.1% (inactive). The inhibition of aggregation in assay [2] is 14.8% (inactive). Moreover, the figures for the nuclei count in assay [2] and in assay [3] were 86.6% and 106%, respectively. In assay [4], the fluorescence slope is -0.609 (inactive). Moreover, in assay [5], the NADPH fluorescence slope was 1.6e-05 (inactive). Moreover, the slope in assay [6] is 0.00527 (inactive).
With `Cc1ccc2c(c1)NC(=O)C(CC(=O)NC1CCCCC1C)O2` (centres undefined), the cell count in assay [1] is 611. Besides, the inhibition in assay [1] is 2% (inactive); in assay [3] it was 21.5% (inactive); in assay [7] it was 9.73% (inactive); in assay [8] it was 1.78% (inactive). Also, in assay [2], the inhibition of aggregation is 22% (inactive). Besides, the nuclei count in assay [2] stood at 86.3%; in assay [3], 114%. Besides, the fluorescence slope in assay [4] is -0.51 (inactive). The NADPH fluorescence slope in assay [5] is -4.1e-05 (inactive). Also, the slope in assay [6] was 0.00567 (inactive).
Consider `Cc1nc2ccc(S(=O)(=O)NCC(=O)N(C)Cc3ccco3)cc2s1`, for which, in assay [1], the cell count was 355. Moreover, the inhibition in assay [1] was 5.2% (inactive); in assay [3] it was -12.8% (inactive); in assay [7], 14.7% (inactive); in assay [8], 14.5% (inactive). Moreover, the inhibition of aggregation in assay [2] was -6.5% (inactive). Besides, the nuclei count came to 95.6% in assay [2] and 101% in assay [3]. In assay [4], the fluorescence slope was -0.503 (inactive). For the same molecule, the NADPH fluorescence slope in assay [5] is -1.2e-05 (inactive). Besides, the slope in assay [6] is 0.00704 (inactive).
On to `CC(C)c1nccn1S(=O)(=O)c1cc(Cl)ccc1Cl`, for which the cell count in assay [1] is 582. The inhibition was -11.9% (inactive) in assay [1], 20.8% (inactive) in assay [3], 8.92% (inactive) in assay [7] and 31% (inactive) in assay [8]. In addition, the inhibition of aggregation in assay [2] is 6.2% (inactive). For the same molecule, the nuclei count in assay [2] was 110%; in assay [3] it was 122%. In assay [4], the fluorescence slope is -0.422 (inactive). In addition, in assay [5], the NADPH fluorescence slope is -4.2e-05 (inactive). In assay [6], the slope was 0.0045 (inactive).
